Laboratory results published in ChEMBL document CHEMBL3988442, “University of Dundee, Small-Polar-MMV Screening Library” (2021).

molecular target: T1, Aspartate--tRNA(Asp/Asn) ligase (Mycobacterium tuberculosis (strain ATCC 25618 / H37Rv)) (UniProt P9WFW3); assay: Assay for Asp RNA synthetase-1 from Mycobacterium tuberculosis; type: functional; design: scale not given: direction of the effect not stated beside the values; conditions: 30 µM; note: in the data most compounds retested in dose-response had high values
T1 sequence (whole entry): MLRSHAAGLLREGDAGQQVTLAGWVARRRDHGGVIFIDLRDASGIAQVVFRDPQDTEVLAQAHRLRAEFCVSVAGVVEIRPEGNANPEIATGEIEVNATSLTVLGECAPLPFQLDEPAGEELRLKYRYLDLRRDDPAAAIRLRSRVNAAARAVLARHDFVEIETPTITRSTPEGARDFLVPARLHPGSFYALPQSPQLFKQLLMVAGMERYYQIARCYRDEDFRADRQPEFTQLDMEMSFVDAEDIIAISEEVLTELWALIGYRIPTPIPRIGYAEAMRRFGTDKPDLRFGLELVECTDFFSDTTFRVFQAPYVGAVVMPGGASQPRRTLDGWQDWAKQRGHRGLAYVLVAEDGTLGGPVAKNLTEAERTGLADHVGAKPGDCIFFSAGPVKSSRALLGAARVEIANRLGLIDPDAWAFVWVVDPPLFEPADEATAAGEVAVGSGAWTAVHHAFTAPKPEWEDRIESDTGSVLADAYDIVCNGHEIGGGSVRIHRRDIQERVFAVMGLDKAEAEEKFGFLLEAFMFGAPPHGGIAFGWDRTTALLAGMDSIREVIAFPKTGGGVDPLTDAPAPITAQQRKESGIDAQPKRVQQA

Point of comparison: CCc1cc(C(F)(F)F)c2c(C)nn(CC(=O)O)c2n1, Percent Effect -5.37%. Against it:
- COc1cccc(CN2CCN(C(=O)CN3CCOCC3)CC2)n1 — higher, -3.48%
- c1ccc(N2CCCC3(COCCN(c4nccs4)C3)C2)nc1 (stereo not given) — higher, 3.08%
- O=C(C1CCCC1)N1CCC2(CC1)COCCN2CC1CC1 — higher, -3.37%
- O=C(CCN1CCCC1c1cccs1)N1CCc2sccc2C1 (stereo not given) — higher, -0.954%
- CCn1ncc(NC(=O)c2cc(C3CC3)nc3c2c(C)nn3C)c1C — higher, -1.99%
- CC(NC(=O)c1ccc2c(c1)OCC(=O)N2)c1ccccc1F (stereo not given) — higher, 7.05%
- CNC(=O)CS(=O)(=O)C1CCN(S(=O)(=O)c2c(F)cccc2F)CC1 — higher, -1.03%
- CC(Cn1cccn1)NC(=O)Cc1cccs1 (stereo not given) — higher, -2.6%
- O=C(c1ccc2c(c1)CCCC2)N1CCOCC1c1ncon1 (stereo not given) — higher, -2.09%
- O=C1CCC2(CCN(c3ncc(F)cn3)CC2)N1CCN1CCCC1 — higher, 1.53%
- CS(=O)(=O)NCC1CCCN(C(=O)COCc2ccccc2)C1 (stereo not given) — lower, -6.12%
- Cc1ccc(C(=O)N2CCC3(CC2)CC(c2ccccc2)C(=O)N3)cn1 (stereo not given) — higher, 7.75%
- Cc1nc(C(=O)N2CCc3c(nc(-c4ccncc4)[nH]c3=O)C2)cs1 — higher, 0.783%
- CC(C)NC(=O)[C@@H]1C[C@H](N)CN1C(=O)c1cc2c([nH]c1=O)CCCC2 — higher, 2.4%
- Cn1ccc(C(=O)N2CCN(CCc3ccccc3)CC2)cc1=O — higher, -1.76%
- Cc1cc(C)n(CC2CCCN2C(=O)c2ccc3c(c2)nnn3C)n1 (stereo not given) — higher, 5.23%
- CC(C(N)=O)N(C)CCCc1cc(-c2ccccc2)no1 (stereo not given) — higher, 4.08%
- Cn1cc(CN2CCN(Cc3nccn3C)CC2)cn1 — higher, -2.81%
- COc1ccc(C(O)CNC(=O)NCc2csc(C)n2)cc1 (stereo not given) — higher, -1.2%
- O=c1cc(CN2CCCC(CCc3c(F)cccc3F)C2)[nH]c(=O)[nH]1 (stereo not given) — higher, 3.07%
- Cc1noc(C(C)C)c1C(=O)NCCN1CCCCCC1=O — higher, 2.13%
- Cc1nc(CCNC(=O)NC2CCN(c3ncccn3)CC2)cs1 — higher, -2.14%
- Cc1cc(CN2CCc3nn(C)c(=O)cc3C2)on1 — higher, 46.2%
- Cc1nc2c(c(C)c1CC(=O)Nc1cccc(C#N)c1)c(=O)[nH]n2C — higher, 4.67%
- CN(Cc1cn2c(n1)CN(c1ncc(F)cn1)CC2)Cc1ccco1 — higher, 2.34%
- CCn1c(C)nnc1CN(C)C1CCN(Cc2nccn2C)C1 (stereo not given) — higher, 1.34%
- CN(C)C(=O)Cc1nc(CN2CCCCC2Cn2cccn2)cs1 (stereo not given) — higher, 2.64%
- Cc1csc(C2CCCN(C(=O)c3cnc4n[nH]c(C)c4c3)C2)n1 (stereo not given) — higher, 0.533%
- CC(O)CN1CCN(Cc2nnc(C3CC3)o2)CC1 (stereo not given) — higher, 0.971%
- CC(C)n1ccnc1CN1CCCN(C(=O)CC2C=CCC2)CC1 (stereo not given) — higher, 1.91%
- O=C(CSc1ccccc1Cl)NS(=O)(=O)c1ccc2c(c1)OCCO2 — lower, -8.39%
- Cc1ccc(-n2nnc(CC(=O)N3CCSCC3)c2C)cc1 — higher, 2.79%
- O=C1CC(c2cccnc2)c2c(c(C(=O)O)cn2-c2ccccc2)N1 (stereo not given) — higher, 4.82%
- NC(=O)N1CCC2(CCN(Cc3cccc(F)c3)CC2)CC1 — higher, -3.39%
- COc1ccc2cc(C3CN(C(=O)C4CCOCC4)CCO3)ccc2c1 (stereo not given) — higher, 0.234%
- O=C1CN(Cc2ccc(-c3ccccc3C(=O)O)cc2)CCN1 — higher, 5.6%
- NC(=O)c1ccc(NC(=O)CCN2CCCC(N3CCCC3)C2)cc1 (stereo not given) — higher, -4.91%
- O=C(COCC1CC1)N1CCCC(n2cccn2)C1 (stereo not given) — higher, 4.67%
- c1cnc(NCc2ncn3c2CN(Cc2cccnc2)CCC3)nc1 — higher, -2.66%

molecular target: Shiga toxin 2 (Escherichia coli O157:H7) (UniProt P09385+P09386); assay: E. coli 0.157:H7 Shiga Toxin SOP - stx2 screening assay; type: functional; design: scale not given: direction of the effect not stated beside the values; conditions: 30 µM

Point of comparison: c1ccc(N2CCCC3(COCCN(c4nccs4)C3)C2)nc1 (stereo not given), Percent Effect -3.13%. Against it:
- COc1cccc(CN2CCN(C(=O)CN3CCOCC3)CC2)n1 — higher, -2.5%
- O=C(C1CCCC1)N1CCC2(CC1)COCCN2CC1CC1 — higher, 0.147%
- O=C(CCN1CCCC1c1cccs1)N1CCc2sccc2C1 (stereo not given) — higher, 1.91%
- CCn1ncc(NC(=O)c2cc(C3CC3)nc3c2c(C)nn3C)c1C — lower, -23%
- CC(NC(=O)c1ccc2c(c1)OCC(=O)N2)c1ccccc1F (stereo not given) — higher, 24%
- CNC(=O)CS(=O)(=O)C1CCN(S(=O)(=O)c2c(F)cccc2F)CC1 — lower, -5.55%
- CCc1cc(C(F)(F)F)c2c(C)nn(CC(=O)O)c2n1 — higher, 14.6%
- CC(Cn1cccn1)NC(=O)Cc1cccs1 (stereo not given) — lower, -16.8%
- O=C(c1ccc2c(c1)CCCC2)N1CCOCC1c1ncon1 (stereo not given) — higher, 0.194%
- O=C1CCC2(CCN(c3ncc(F)cn3)CC2)N1CCN1CCCC1 — higher, -1.87%
- CS(=O)(=O)NCC1CCCN(C(=O)COCc2ccccc2)C1 (stereo not given) — lower, -16.5%
- Cc1ccc(C(=O)N2CCC3(CC2)CC(c2ccccc2)C(=O)N3)cn1 (stereo not given) — lower, -10.4%
- Cc1nc(C(=O)N2CCc3c(nc(-c4ccncc4)[nH]c3=O)C2)cs1 — higher, 13.5%
- CC(C)NC(=O)[C@@H]1C[C@H](N)CN1C(=O)c1cc2c([nH]c1=O)CCCC2 — higher, -1.55%
- Cn1ccc(C(=O)N2CCN(CCc3ccccc3)CC2)cc1=O — lower, -19.1%
- Cc1cc(C)n(CC2CCCN2C(=O)c2ccc3c(c2)nnn3C)n1 (stereo not given) — lower, -34.8%
- CC(C(N)=O)N(C)CCCc1cc(-c2ccccc2)no1 (stereo not given) — higher, 15%
- Cn1cc(CN2CCN(Cc3nccn3C)CC2)cn1 — lower, -37.2%
- COc1ccc(C(O)CNC(=O)NCc2csc(C)n2)cc1 (stereo not given) — lower, -23.7%
- O=c1cc(CN2CCCC(CCc3c(F)cccc3F)C2)[nH]c(=O)[nH]1 (stereo not given) — lower, -12.7%
- Cc1noc(C(C)C)c1C(=O)NCCN1CCCCCC1=O — lower, -4.24%
- Cc1nc(CCNC(=O)NC2CCN(c3ncccn3)CC2)cs1 — lower, -10%
- Cc1cc(CN2CCc3nn(C)c(=O)cc3C2)on1 — higher, 0.17%
- Cc1nc2c(c(C)c1CC(=O)Nc1cccc(C#N)c1)c(=O)[nH]n2C — higher, 5.09%
- CN(Cc1cn2c(n1)CN(c1ncc(F)cn1)CC2)Cc1ccco1 — lower, -8.28%
- CCn1c(C)nnc1CN(C)C1CCN(Cc2nccn2C)C1 (stereo not given) — lower, -37.8%
- CN(C)C(=O)Cc1nc(CN2CCCCC2Cn2cccn2)cs1 (stereo not given) — lower, -25.1%
- Cc1csc(C2CCCN(C(=O)c3cnc4n[nH]c(C)c4c3)C2)n1 (stereo not given) — higher, 21.9%
- CC(O)CN1CCN(Cc2nnc(C3CC3)o2)CC1 (stereo not given) — lower, -17.9%
- CC(C)n1ccnc1CN1CCCN(C(=O)CC2C=CCC2)CC1 (stereo not given) — higher, -0.917%
- O=C(CSc1ccccc1Cl)NS(=O)(=O)c1ccc2c(c1)OCCO2 — higher, -0.0514%
- Cc1ccc(-n2nnc(CC(=O)N3CCSCC3)c2C)cc1 — lower, -35.4%
- O=C1CC(c2cccnc2)c2c(c(C(=O)O)cn2-c2ccccc2)N1 (stereo not given) — lower, -6.55%
- NC(=O)N1CCC2(CCN(Cc3cccc(F)c3)CC2)CC1 — lower, -34.5%
- COc1ccc2cc(C3CN(C(=O)C4CCOCC4)CCO3)ccc2c1 (stereo not given) — higher, 7.44%
- O=C1CN(Cc2ccc(-c3ccccc3C(=O)O)cc2)CCN1 — higher, 43.1%
- NC(=O)c1ccc(NC(=O)CCN2CCCC(N3CCCC3)C2)cc1 (stereo not given) — higher, 24.7%
- O=C(COCC1CC1)N1CCCC(n2cccn2)C1 (stereo not given) — lower, -15.2%
- c1cnc(NCc2ncn3c2CN(Cc2cccnc2)CCC3)nc1 — lower, -5.14%
